In PubChem BioAssay (NCI):
Compounds without any hit were thinned out: in the full panel of roughly 83,000, 20% have a hit.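 Growth was measured after 48 h exposure to one concentration of compound in 96-well plates. Values under 10 count as active.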 Unmarked numbers belong to inactive results. Calls of active or inactive are those of the source.

Legend:
Experiment in all cases: NCI-60 one-dose screen, 48 h (100 = growth as untreated, 0 = no growth, -100 = all killed)
Details in all cases: 10 µM unless noted
[1] = tested on: BT-549 breast
[2] = tested on: MDA-MB-435 melanoma
[3] = tested on: SW-620 colon
[4] = tested on: MCF7 breast
[5] = tested on: HCT-116 colon
[6] = tested on: HCC-2998 colon
[7] = tested on: KM12 colon
[8] = tested on: T-47D breast

| SMILES | growth [1] | growth [2] | growth [3] | growth [4] | growth [5] | growth [6] | growth [7] | growth [8] |
| --- | --- | --- | --- | --- | --- | --- | --- | --- |
| COc1cc(C(=O)Oc2ccccc2OC(=O)c2cc(OC)c(OC)c(OC)c2)cc(OC)c1OC | 94% | 103% | 109% | 97.2% | 104% | 101% | 90.8% |  |
| COc1ccc(/C=C2\Oc3cc(OCCCCN4CCCC4)ccc3C2=O)cc1 | 82.3% | 96.5% | 13.4% | 39.6% |  | 91% | 70.5% | 87.8% |
| CC(C)(C)CC(C)(C)c1ccc(OCCOCC[N+](C)(C)Cc2ccccc2)cc1 |  | -81.1% (active) | -39.2% (active) | -80.4% (active) | -27.9% (active) | -32.5% (active) | -91.3% (active) | -7.78% (active) |
| CCOc1cc2ncc(C#N)c(Nc3ccc(OCc4cccc(F)c4)c(Cl)c3)c2cc1NC(=O)CCCCC1CCSS1 (stereo not given) | 98.5% | 99% | 99.4% | 58.8% | 75.6% | 105% | 82.8% |  |
| CC(C)(C)c1cc(/C=N\NC(=O)/C=C/C=C/c2ccc3c(c2)OCO3)c(O)c(C(C)(C)C)c1 | 92.9% | 86.4% | 74.6% | 61.3% |  | 89.2% | 75.1% | 35% |
| CC[C@@H](C(=O)[C@@H](C)[C@@H](O)[C@H](C)[C@@H]1O[C@@H]([C@@H](CC)C(=O)O)CC[C@@H]1C)[C@H]1OC2(C=C[C@@H](O)[C@]3(CC[C@@](C)([C@H]4CC[C@](O)(CC)[C@H](C)O4)O3)O2)[C@H](C)C[C@@H]1C (stereo not given in full) | -12.3% (active) | -76.2% (active) | 16.2% |  | 12% | 10.7% | 12.2% | 27.2% |
| N#Cc1cnn(-c2nc3c(Cl)cccc3s2)c1N | 90.4% | 87.1% | 94.7% | 68.1% | 61.7% | 91.1% | 88.7% |  |
| Fc1ccc(CNc2cccc3[nH]c(C(F)(F)F)nc23)cc1 | 99% | 95.7% | 94.6% | 92.4% | 95.8% | 119% | 90.6% |  |
| CCN(CC)c1ccc2c(c1)Oc1nc(N)c(C#N)c(N)c1C2Sc1ccc(SC)cc1 (stereo not given) | -80.4% (active) | -25.7% (active) | -70.7% (active) | -0.904% (active) | -27.5% (active) | -72.2% (active) | -74.5% (active) |  |
| NC1=C(Cl)C(=O)c2ccc(S(N)(=O)=O)cc2C1=O | -91.5% (active) | -86.8% (active) | -77.9% (active) | -49.5% (active) | -90.1% (active) | -97.1% (active) | -72.1% (active) |  |
| CN1CCN(c2ccc(Nc3c4ccccc4nc4ccccc34)cc2)CC1 | 112% | 110% | 106% | 99.1% | 104% | 113% | 105% |  |
| COc1ccc(C(=O)c2sc3nc4c(c(-c5cccnc5)c3c2N)CCCC4)cc1OC | 74.6% | 91.7% | 107% | 90.2% | 88.2% | 110% | 76.3% |  |
| COc1cc(-c2ccc3c(c2)NC(=O)/C3=C\c2ccc[nH]2)ccc1O | 46.5% | 12.2% | 28.8% | 6.69% (active) | 14.1% | 1.36% (active) | 1.34% (active) |  |
| Cc1ncc(C(=O)Nc2ccc(CN3CCN(C)CC3)c(C(F)(F)F)c2)cc1C#Cc1cnc2cccnn12 | -10.8% (active) | -54.1% (active) | -5.14% (active) | 2.92% (active) | 0.541% (active) | 11.1% | -0.978% (active) |  |
| COc1ccc(Nc2c3c4c(cccc4[nH]c2=O)C(=O)c2ccccc2-3)cc1 | 6.53% (active) | -52.4% (active) | 19% | 0.568% (active) | 4.08% (active) | -5.28% (active) | -36.2% (active) |  |
| NNCCc1ccc(NC(=O)CCCc2ccc(/C=C/C(=O)NO)cc2)cc1 | 44.9% | 66% | 43.3% | 30.8% | 35.3% | 95.5% | 57.1% |  |
| COc1cc(-c2nn(C)nc2-c2cc3ccccc3s2)cc(OC)c1OC | 18.8% | -41% (active) | 26.7% | 17% | 15.9% | 49.4% | 19.5% |  |
| O=C(Nc1cccc2[nH]c(C(F)(F)F)nc12)c1ccc(-n2cnnn2)cc1 | 63% | 105% | 104% | 96.2% | 96% | 116% | 72.7% |  |
| COc1ccc(/C=C/C(=O)c2cc(O)ccc2O)cc1 | 90.4% | 75.8% | 100% | 94% | 97.4% | 106% | 84.1% |  |
| CCCn1c(=O)[nH]c(N)c([C@H]2c3ccccc3Oc3[nH]c(=O)n(CCC)c(=O)c32)c1=O | 42.8% | 84.4% | 61.2% | 26.4% | 32.5% | 104% | 99.8% |  |
| OCCN1CCN(c2nc(Nc3ccc(-c4nc5ccccc5[nH]4)cc3)c3cn[nH]c3n2)CC1 | -52.3% (active) | -89.9% (active) | -85.4% (active) | -74.4% (active) | -80.1% (active) |  | -73.1% (active) |  |
| CC/C=C\C[C@H]1C/C=C2/C(=O)C=C[C@H]2C/C=C\CCCC(=O)O1 | 32% | 9.04% (active) | 25.4% | 46.2% | -41.9% (active) |  | -3.28% (active) |  |
| O=C(COc1ccc(/C=C2\CSc3ccccc3C2=O)cc1)Nc1nccs1 | 112% | 65.4% | 17.3% | 6.72% (active) | 48.2% | 103% | 13.8% |  |
| FC(F)(F)c1nc2c(NCc3ccc(-c4ccccc4)cc3)cccc2[nH]1 | 91.2% | 93.5% | 75.3% | 87% |  | 107% | 80.5% |  |
